Data as given in PubChem BioAssay AID492956 (The Scripps Research Institute Molecular Screening Center, 2010).
About 3,300 (0.97%) of roughly 340,000 compounds were called active. The sample as a whole holds a higher share of actives than the screen did. Values without a mark were called inactive.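 How the source made its calls: active means inhibition above the mean over all tested compounds plus 3 SD (cut at about 30% in these data); inactive means the rest.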

Each compound was assayed against Platelet-activating factor acetylhydrolase 2, cytoplasmic (Homo sapiens) (UniProt Q99487) (assay: inhibition of cytoplasmic PAF acetylhydrolase 2 – biochemical, fluorescence polarization, human, primary screen (AID 492956;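 further: inhibitors block probe labeling of enzyme so polarization drops; 0% = enzyme with DMSO and 100% = wells lacking PAFAH2 protein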)). Settings: recombinant PAFAH2, FP-rhodamine activity probe, at 3.39 µM, hits give high values.

SMILES | inhibition
O/N=C(\C[n+]1ccccc1)c1ccc(Br)cc1 | -4.24%
O=C(Nc1nc(-c2ccco2)c(-c2ccco2)s1)c1ccco1 | 22.9%
O=C1C2(c3ccccc3)CN(CCCO)CC1(c1ccccc1)CN(CCCO)C2 | 7.66%
COc1cc(OC)cc(C(=O)NC(=S)N2CCN(c3ccc(C(F)(F)F)cc3[N+](=O)[O-])CC2)c1 | 7.31%
Cc1cc(-n2cnc(-c3cn(C)nc3C)n2)no1 | 2.99%
O=c1oc(-c2ccco2)nc2sc3c(c12)CCCCC3 | 46.4% (active)
COc1cc(C(c2c(NC(=O)c3ccco3)sc(C)c2C)N2CCOCC2)cc(OC)c1OC (stereo not drawn) | 2.1%
CC(=O)Oc1ccc2c(=O)oc(-c3ccc([N+](=O)[O-])cc3)nc2c1 | 29.4%
CC(=O)c1c(C)[nH]c(C(=O)OCC(=O)Nc2cc(S(=O)(=O)N3CCCCC3)ccc2C)c1C | 7.66%
O=C(NCc1ccc(F)cc1)C(c1ccccc1)N(C(=O)c1csnn1)C1CC1 (stereo not drawn) | 2.95%
COCCCn1c(Cc2csc(Nc3cccc(Cl)c3)n2)nnc1SCC(=O)OC1CCCCC1 | 0.44%
Cc1cccc(CN2CCN(Cc3cnn(-c4ccccc4F)c3)CC2CCO)n1 (stereo not drawn) | -6.68%
COc1cc(/C=C/C(=O)OCC(=O)NCCCc2ccccc2)ccc1O | 48.4% (active)
O=C1COc2ccc(C(=O)COC(=O)CCOc3ccccc3)cc2N1 | 0.36%
CC(C)Cc1nnc(NC(=O)CCC(=O)Nc2ccc3cn[nH]c3c2)s1 | 1.65%
CC(NC(=O)COC(=O)c1cc(=O)[nH]c2ccccc12)c1ccccc1 (stereo not drawn) | 1.93%
CCOC(=O)c1ccccc1OC(=O)Oc1ccccc1C(=O)OCC | 2.01%
N#Cc1cccc(NC(=O)COC(=O)c2ccccc2C(=O)c2ccc(Cl)c([N+](=O)[O-])c2)c1 | 58.9% (active)
CCOc1ccc(/C=C/C(=O)OCC(=O)c2ccccc2OC)cc1OC | 6.36%
CC(=O)Nc1ccc(Nc2c([N+](=O)[O-])cc(S(C)(=O)=O)cc2[N+](=O)[O-])cc1 | 3.4%

SMILES | inhibition
COc1ccc(CCNC(=O)COC(=O)/C=C/c2cccs2)cc1OC | 6.71%
COc1ccc(C(C(=O)NCc2ccccc2)N(Cc2cccs2)C(=O)c2cnccn2)cc1 (stereo not drawn) | 2.03%
CC1=C(C(=O)Nc2ccc(Cl)cc2)C(c2ccco2)NC(=O)N1 (stereo not drawn) | 0.63%
CCCCn1c(N)c(N(Cc2ccccc2OC)C(=O)COc2cc(C)ccc2Cl)c(=O)[nH]c1=O | -1.09%
O=S(=O)(c1ccc(Cl)cc1)c1nc(-c2ccco2)oc1N1CCCCC1 | -0.15%
CCS(=O)(=O)c1ccc(O)c(NC(=O)COc2ccc(Cl)cc2)c1 | 75.6% (active)
O=C(COC(=O)Cc1ccc([N+](=O)[O-])cc1)NC1CCCCCC1 | 2.56%
OC(CNC1CCCC1)COc1ccc(F)cc1 (stereo not drawn) | -6.14%
COc1ccc([N+](=O)[O-])cc1NC(=O)COC(=O)/C=C/c1ccco1 | 14.1%
NC(=O)COc1ccccc1C(=O)NC12CC3CC(CC(C3)C1)C2 | 6.96%
O=C(COc1ccccc1O)NC1CCCC1 | 1.1%
CCc1cccc(C)c1NC(=O)COC(=O)CNC(=O)c1cccs1 | 5.02%
CC(NC(=O)c1ccccc1)C(=O)Nc1ccccc1 (stereo not drawn) | -1.79%
O=C(COC(=O)c1cccnc1Cl)NC(=O)NC1CCCCC1 | 0.86%
Cc1ccc(/C=C/C(=O)OCC(=O)Nc2cccnc2Cl)cc1 | 30.3% (active)
COc1cc(C(=O)OCC(=O)NC(C)CCc2ccccc2)cc(OC)c1OC (stereo not drawn) | 5.21%
O=C(c1cccnc1)N(c1cc2sc(=O)oc2c2ccccc12)S(=O)(=O)c1ccccc1 | 36.6% (active)
NNC(=O)C1CC(O)CN1S(=O)(=O)c1ccc(Cl)cc1 (stereo not drawn) | -7.58%
CCN(C(=O)CSc1nnnn1-c1ccc(OC)cc1)C1CCS(=O)(=O)C1 (stereo not drawn) | 4.1%
O=C(CN1CCCCCC1)Nc1ccc(Br)cc1Br | 2.02%

SMILES | inhibition
CS(=O)(=O)c1ccc(Cl)c(NC(=O)COC(=O)c2cccc(S(=O)(=O)N3CCCC3)c2)c1 | 32.3% (active)
NC(=O)c1ccc(NC(=O)COC(=O)c2ccc([N+](=O)[O-])cc2)cc1 | 0.64%
COc1cc(NC(=S)NCCSc2ccc(C)cc2)cc(OC)c1 | 5.74%
CSc1ccc(-c2c(C#N)c(N)nc3c2c(C)nn3-c2ccccc2)cc1 | -18.9%
O=C(O)c1ccccc1N=N/C(=N/Nc1cc(S(=O)(=O)O)ccc1O)c1ccccc1 | 50.6% (active)
O=C(COc1ccc(Cl)cc1)Nc1ccc2c(c1)OCO2 | -4.53%
Cn1nccc1NC(=O)CC(CC(=O)O)c1ccccc1 (stereo not drawn) | 4.64%
COc1ccc(CCNC(=O)COC(=O)C2CCCCC2)cc1 | 7.99%
Cc1cnc(NC(=O)c2ccccn2)s1 | 13.5%
COc1ccc(C(C[N+](=O)[O-])n2nc(C)cc2C)cc1 (stereo not drawn) | 1.81%
CCOc1ccc(S(=O)(=O)N2CCC(C(=O)NCC(=O)Nc3cccc(Cl)c3C)CC2)cc1 | 8.28%
CCC(C)N1C(=S)SC(C)(C)C1N(O)C(=O)NC1CCCCC1 (stereo not drawn) | 0.18%
O=c1ccc2cc(S(=O)(=O)Nc3ccccc3F)ccc2o1 | 0.74%
O=C(COC(=O)c1ccncc1)Nc1ccc2c(c1)OCO2 | 1.78%
COc1cccc2c1C(=O)c1c(O)c3c(c(O)c1C2=O)CC(O)(C(C)=NNC(=O)c1ccc(Cl)c(Cl)c1)CC3OC1CC(N)C(O)C(C)O1 (stereo not drawn) | 49.5% (active)
Cc1ccc(NC(=O)C(=O)NCC2CCN(C(=O)c3cccc([N+](=O)[O-])c3)CC2)cc1 | 3.36%
CCOC(=O)CCCN1CC(O)=C(c2nc3ccccc3s2)C1=N | 34.8% (active)
O=C(CNCCO)NC12CC3CC(CC(C3)C1)C2 | 0.19%
